Among all 5,500 compounds or so, about 2,000 (36%) were called active. Not shown: some 18% with an inconclusive outcome. No stated cut-off is given here; in the data, active means normalized growth mostly below about 0.91 (no sharp cut-off); inconclusive means no clear call, values can overlap the other calls; inactive means mostly above about 0.92. The list shows a part of the results.
Experiment: chemical genetic growth profiling, strain panel (AID 1159580);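 further: tested at 20 µM; growth read once vehicle control cultures reached saturation at 30 °C; 1 = growth at the plate median or of vehicle wells; lower values mean less growth of the strain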
Settings: S. cerevisiae deletion strains, growth OD
[1] = locus YAL040C, strain CLN3, active compounds read low
[2] = locus YCL061C, strain MRC1 (second series), active compounds read low
[3] = locus YDR150W, strain NUM1, active compounds read low
[4] = locus YER002W, strain NOP16, active compounds read low
[5] = locus YNL175C, strain NOP13, active compounds read low
[6] = locus YNL197C, strain WHI3, active compounds read low
[7] = locus YNL224C, strain SQS1, active compounds read low
[8] = locus YOR083W, strain WHI5 (second series), active compounds read low
[9] = locus YPL241C, strain CIN2, active compounds read low

Measured: normalized growth

NCCCC(O)(P(=O)(O)O)P(=O)(O)O
active: locus YPL051W, strain arl3, active compounds read low 0.899
inactive: locus YAL021C, strain ccr4, active compounds read low 0.993 | locus YAL026C, strain drs2, active compounds read low 0.983 | locus YAL030W, strain snc1, active compounds read low 0.993 | locus YBL061C, strain skt5, active compounds read low 0.978 | locus YBR009C, strain hhf1, active compounds read low 0.988 | locus YBR023C, strain chs3, active compounds read low 0.992 | locus YBR171W, strain sec66, active compounds read low 0.953 | locus YBR231C, strain swc5, active compounds read low 0.977 | locus YBR279W, strain paf1, active compounds read low 0.981 | locus YCL011C, strain gbp2, active compounds read low 0.997 | locus YCL016C, strain dcc1, active compounds read low 0.984 | locus YCL061C, strain MRC1, active compounds read low 0.976 | locus YCL069W, strain vba3, active compounds read low 0.991 | locus YCR088W, strain abp1, active compounds read low 0.972 | locus YDL005C, strain med2, active compounds read low 0.99 | locus YDL040C, strain nat1, active compounds read low 0.989 | locus YDR001C, strain nth1, active compounds read low 0.983 | locus YDR069C, strain doa4, active compounds read low 1 | locus YDR137W, strain rgp1, active compounds read low 1 | locus YDR159W, strain sac3, active compounds read low 1 | locus YDR195W, strain ref2 0.943 | locus YDR297W, strain sur2, active compounds read low 0.991 | locus YDR334W, strain swr1, active compounds read low 0.967 | locus YDR335W, strain msn5, active compounds read low 0.99 | locus YDR392W, strain spt3, active compounds read low 0.964 | locus YEL003W, strain gim4, active compounds read low 0.989 | locus YEL037C, strain rad23, active compounds read low 0.978 | locus YEL061C, strain CIN8 (second series), active compounds read low 0.973 | locus YER015W, strain faa2, active compounds read low 0.987 | locus YER016W, strain bim1, active compounds read low 0.984 | locus YER111C, strain swi4, active compounds read low 0.978 | locus YER155C, strain BEM2 (second series), active compounds read low 0.968 | locus YFR010W, strain ubp6, active compounds read low 0.968 | locus YGL167C, strain pmr1, active compounds read low 0.98 | locus YGL173C, strain kem1, active compounds read low 0.959 | locus YGL227W, strain vid30, active compounds read low 0.97 | locus YGL240W, strain doc1, active compounds read low 0.995 | locus YGL253W, strain hxk2, active compounds read low 0.977 | locus YHR013C, strain ard1, active compounds read low 0.97 | locus YHR027C, strain rpn1, active compounds read low 0.983 | locus YHR030C, strain SLT2, active compounds read low 0.979 | locus YHR079C, strain IRE1, active compounds read low 0.968 | locus YHR142W, strain chs7, active compounds read low 0.972 | locus YJL092W, strain hpr5, active compounds read low 0.972 | locus YJL095W, strain BCK1 (second series), active compounds read low 0.985 | locus YJL095W, strain BCK1, active compounds read low 1 | locus YJL115W, strain asf1, active compounds read low 0.976 | locus YJL129C, strain trk1, active compounds read low 0.964 | locus YJL154C, strain vps35, active compounds read low 0.974 | locus YJL164C, strain tpk1, active compounds read low 0.996 | locus YJL166W, strain qcr8, active compounds read low 1 | locus YJL187C, strain SWE1, active compounds read low 0.991 | locus YJR066W, strain TOR1, active compounds read low 0.952 | locus YKL160W, strain elf1, active compounds read low 0.99 | locus YKR026C, strain gcn3, active compounds read low 0.98 | locus YKR091W, strain srl3, active compounds read low 0.981 | locus YLL001W, strain dnm1, active compounds read low 0.987 | locus YLL026W, active compounds read low 0.995 | locus YLL041C, strain sdh2, active compounds read low 1.01 | locus YLR027C, strain aat2, active compounds read low 1 | locus YLR113W, strain HOG1, active compounds read low 1 | locus YLR221C, strain rsa3, active compounds read low 0.99 | locus YLR258W, strain gsy2, active compounds read low 0.998 | locus YLR262C, strain YPT6 (second series), active compounds read low 0.973 | locus YLR320W, strain mms22, active compounds read low 0.987 | locus YLR342W, strain FKS1, active compounds read low 0.978 | locus YLR357W, strain rsc2, active compounds read low 0.975 | locus YLR370C, strain arc18, active compounds read low 0.976 | locus YLR384C, strain iki3, active compounds read low 0.978 | locus YML120C, strain ndi1, active compounds read low 0.989 | locus YMR058W, strain fet3, active compounds read low 0.977 | locus YMR125W, strain sto1, active compounds read low 0.978 | locus YMR129W, active compounds read low 0.99 | locus YMR205C, strain PFK2, active compounds read low 0.996 | locus YMR231W, strain pep5, active compounds read low 0.962 | locus YNL071W, strain lat1, active compounds read low 0.985 | locus YNL183C, strain NPR1, active compounds read low 0.978 | locus YNL209W, strain ssb2, active compounds read low 0.982 | locus YNL248C, strain rpa49, active compounds read low 0.985 | locus YNL322C, strain KRE1 (second series), active compounds read low 0.98 | locus YNR049C, strain mso1, active compounds read low 0.987 | locus YOR001W, strain rrp6, active compounds read low 0.983 | locus YOR070C, strain gyp1, active compounds read low 0.972 | locus YOR080W, strain dia2, active compounds read low 0.979 | locus YOR083W, strain WHI5, active compounds read low 0.99 | locus YOR106W, strain vam3, active compounds read low 0.956 | locus YOR231W, strain MKK1, active compounds read low 0.989 | locus YOR265W, strain rbl2, active compounds read low 0.995 | locus YOR270C, strain vph1, active compounds read low 0.965 | locus YOR290C, strain snf2, active compounds read low 0.98 | locus YPL078C, strain atp4, active compounds read low 0.976 | locus YPL106C, strain sse1, active compounds read low 0.983 | locus YPL240C, strain hsp82, active compounds read low 0.992 | locus YPL256C, strain CLN2, active compounds read low 0.973

NCCCP(=O)(O)O
inactive: [1] 1.04 | [2] 0.998 | [3] 1.01 | locus YDR363W, strain ESC2, active compounds read low 0.956 | [4] 0.981 | locus YGR229C, strain SMI1, active compounds read low 0.984 | [5] 0.978 | [6] 0.979 | [7] 1 | [8] 0.98 | locus YPL055C, strain LGE1, active compounds read low 1.02 | [9] 0.995

CP(=O)(O)CCCN
inactive: [1] 1 | [2] 1 | [3] 0.983 | [4] 0.994 | locus YNL153C, strain GIM3, active compounds read low 0.99 | [5] 0.996 | [6] 1.02 | [7] 0.98 | [8] 1.01 | [9] 0.989

From PubChem BioAssay AID1159580 (chemical genetic matrix, 2015)
